From PubChem BioAssay (NCATS) come the findings set out here.

Structures are written as SMILES. A number with no mark means an inactive call. Records with an inconclusive call do not appear. Active and inactive are the calls of the source. Calls follow the shape of the dose curve; as a rule, active = well fitted curve in the direction sought with a large enough effect; inconclusive = small, poorly fitted or top-dose-only effect, or another doubt; inactive = no such curve, though single readings can be large; an effect the other way counts as inactive or inconclusive.

Assay [1] concerns the target Glutathione peroxidase 1 (Homo sapiens) (UniProt P07203). Description: Primary qHTS Assay for Inhibitors of Recombinant Selenoprotein Glutathione Peroxidase 1 (GPX1) (AID 1845191). Also: nearly all actives have a fitted effect of over 65% in size. As to activity, negative = inhibition: % is scaled to controls: 0 for no effect and ±100 for the full control effect. In outline:
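NADPH consumption tracked by fluorescence at 340/450 nm between t=0 and t=15 min, room temperature. Final mix: 10 nM GPX1, 100 nM glutathione reductase, 1 mM GSH, 0.5 mM NADPH, 0.5 mM cumene hydroperoxide, 0.01% BSA; 30 min compound–enzyme preincubation.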
For orientation: In qHTS, concentration-response curves come from the screen itself.

In assay [2] the target is Phospholipid hydroperoxide glutathione peroxidase GPX4 (Homo sapiens) (UniProt P36969). Put plainly: Primary qHTS Assay for Inhibitors of Recombinant Selenoprotein Glutathione Peroxidase 4 (GPX4) (AID 1845192). Also: nearly all actives have a fitted effect of over 65% in size. As to activity change, negative = inhibition: series mostly up to about 50 µM; % is scaled to controls: 0 for no effect and ±100 for the full control effect. In outline: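 NADPH consumption followed by fluorescence at 340/450 nm, t=0 and after 15 min at room temperature. Reaction started with cumene hydroperoxide (0.5 mM final) after 30 min compound–GPX4 preincubation; final 200 nM GPX4, 100 nM GR, 1 mM GSH, 0.5 mM NADPH.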
Phospholipid hydroperoxide glutathione peroxidase GPX4 (Homo sapiens), sequence (P36969 whole entry, looked up): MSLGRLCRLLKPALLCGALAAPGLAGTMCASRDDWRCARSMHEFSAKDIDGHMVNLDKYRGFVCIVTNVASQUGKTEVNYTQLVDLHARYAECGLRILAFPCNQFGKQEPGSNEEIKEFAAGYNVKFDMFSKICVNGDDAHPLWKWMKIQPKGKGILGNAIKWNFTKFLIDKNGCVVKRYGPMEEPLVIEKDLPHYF

For assay [3], the target named is Luciferin 4-monooxygenase (Photinus pyralis) (UniProt P08659). Put plainly: Primary firefly luciferase (FLuc) qHTS assay for identification of artifact compounds. (AID 1845220). Also: nearly all actives have a fitted effect of over 60% in size.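 As to activity change, negative = inhibition: series mostly up to about 54 µM; plate controls were DMSO vehicle for no effect and no enzyme for full effect.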 In outline:
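Compounds sat 15 min at room temperature with 10 uM luciferin and 10 uM ATP (pH 7.6 Tris acetate). Firefly luciferase (10 nM final) was then added, and luminescence was read 5 min later. Data normalized to no-enzyme and DMSO controls were Hill-fitted.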

The nature of assay [4]: Primary fluorescence-based thiol-reactive (MSTI) qHTS assay for identification of artifact compounds. (AID 1845221). Also: nearly all actives have a fitted effect of over 65% in size. Also: potency is read from the fitted curve at half-maximal effect.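 As to activity change, negative = thiol reactive: series mostly up to about 54 µM; thiol-reactive compounds lower the probe fluorescence signal.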 In outline:
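Reactivity toward the thiol probe MSTI (4 uM) is scored by fluorescence at Ex/Em 525/598 nm after 1 h at room temperature. Acetyl-MSTI and MSTI define the activity scale.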

Assay [5] concerns Nanoluciferase (engineered Oplophorus gracilirostris luciferase). Description: Primary Nanoluciferase (NLuc) qHTS assay for identification of artifact compounds. (AID 1845222).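 Also: series mostly up to about 54 µM; 0% = DMSO and -100% = no enzyme.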 In outline:
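Luminescence from secreted NLuc (filtered, 1:55-diluted S16 cell medium) read 5 min after Nano-Glo substrate; compounds preincubated 15 min, RT. Hill fits of inhibition normalized to DMSO and no-enzyme.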

Assay [6] can be described thus: Primary redox qHTS assay for identification of artifact compounds. (AID 1845223).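 Also: 0% = DMSO and 100% = reference compound.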 In outline:
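Redox-cycling detection via DTT (250 uM final) oxidation coupled to Amplex Red (25 uM)/HRP (250 mU/mL) in HBSS. 15 min preincubation plus 30 min after DTT, room temperature. Ex/Em 525/598 nm; 4-parameter Hill fit against DMSO and 10 uM DA3003.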

Glutathione peroxidase 1 (Homo sapiens), sequence (P07203 whole entry, looked up): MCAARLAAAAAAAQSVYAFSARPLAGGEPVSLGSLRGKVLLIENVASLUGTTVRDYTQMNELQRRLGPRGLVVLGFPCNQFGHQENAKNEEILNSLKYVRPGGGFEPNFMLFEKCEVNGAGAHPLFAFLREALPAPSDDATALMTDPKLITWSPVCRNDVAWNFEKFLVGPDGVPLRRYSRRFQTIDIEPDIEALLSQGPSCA

Turning to `CCOc1ccc(-c2nn3ncccc3c2-c2ccc(S(C)(=O)=O)cc2)cc1`, the Potency entry in assay [1], in assay [2], in assay [3], in assay [4], in assay [5] and in assay [6] was “inactive” in each case.

As for `CC(C)[C@@](O)(c1ccc2cc(OC(F)F)c(OC(F)F)cc2c1)c1cn[nH]n1`, the Potency result in assay [1], in assay [2], in assay [3], in assay [4], in assay [5] and in assay [6] was “inactive” in each case.

With `O=C(O)Cn1nnc(-c2ccc(CN(CCCCOc3ccc(CN4CCCC4)cc3)CCc3ccccc3)cc2)n1`, the Potency entry in assay [1], in assay [2], in assay [3], in assay [4], in assay [5] and in assay [6] was “inactive” in each case.

`O=C(O)CC1CCC(c2ccc(-c3ccc(Nc4ccc(C(F)(F)F)nc4)cn3)cc2)CC1` (centres undefined): the Potency entry in assay [1], in assay [2], in assay [3], in assay [4], in assay [5] and in assay [6] was “inactive” throughout.

On to `CC(=O)N[C@H](Cc1c[nH]c2ccccc12)C(=O)OCc1cc(C(F)(F)F)cc(C(F)(F)F)c1`, for which the Potency result in assay [1], in assay [2], in assay [3], in assay [4], in assay [5] and in assay [6] was “inactive” each time.

Take `O=C(COCC(=O)N1CCN(C(c2ccccc2)c2ccccc2)CC1)Nc1ccc(Cl)cc1C(=O)O`: the Potency entry in assay [1], in assay [2], in assay [3], in assay [4], in assay [5] and in assay [6] was “inactive” throughout.

On to `N#Cc1cc(-c2n[nH]c(-c3ccncc3)n2)ccn1`, for which the Potency result in assay [1], in assay [2], in assay [3], in assay [4], in assay [5] and in assay [6] was “inactive” in each case.

`CC(=O)OC12CC(C)C(O)C1/C=C(/COC1OC(CO)C(O)C(O)C1O)CCC1C(/C=C(\C)C2=O)C1(C)C` (centres undefined): the Potency entry in assay [1], in assay [2], in assay [3], in assay [4], in assay [5] and in assay [6] was “inactive” throughout.

Take `Cc1ccccc1-c1cc(N2CCN(C)CC2)ncc1N(C)C(=O)C(C)(C)c1cc(C(F)(F)F)cc(C(F)(F)F)c1`: the Potency result in assay [1], in assay [2], in assay [3], in assay [4], in assay [5] and in assay [6] was “inactive” in each case.

On to `COc1cc(C2Oc3c(OC)cc(/C=C/C(=O)OC4CC(O)(C(=O)O)CC(O)C4O)cc3C2CO)ccc1O` (centres undefined), for which the Potency result in assay [1], in assay [2], in assay [3], in assay [4], in assay [5] and in assay [6] was “inactive” throughout.

On to `CC1(C)CC[C@]2(C(=O)O)CC[C@]3(C)C(=CCC4[C@@]5(C)C[C@@H](O)[C@H](O)[C@@](C)(CO)C5[C@H](O)C[C@]43C)[C@@H]2C1` (some centres undefined), for which the Potency result in assay [1], in assay [2], in assay [3], in assay [4], in assay [5] and in assay [6] was “inactive” each time.

With `CC1(C(=O)O)CCCC2(C)C3CCC4CC3(CCC12)CC4(O)CO` (centres undefined), the Potency entry in assay [1], in assay [2], in assay [3], in assay [4], in assay [5] and in assay [6] was “inactive” in each case.

On to `CC(C)(O)C(O)C(=O)OCc1ccc(O[C@@H]2O[C@H](CO)[C@@H](O)[C@H](O)[C@H]2O)cc1` (some centres undefined), for which the Potency result in assay [1], in assay [2], in assay [3], in assay [4], in assay [5] and in assay [6] was “inactive” throughout.

Take `CC(=O)OC1C(CO)OC(O[C@H]2[C@H](OC(=O)[C@]34CCC(C)(C)C[C@H]3C3=CCC5[C@@]6(C)CC[C@H](O[C@@H]7O[C@H](C(=O)O)[C@@H](O)[C@H](O[C@@H]8OC[C@@H](O)[C@H](O)[C@H]8O)[C@H]7O[C@@H]7O[C@H](CO)[C@H](O)[C@H](O)[C@H]7O)[C@@](C)(C=O)C6CC[C@@]5(C)[C@]3(C)C[C@H]4O)O[C@H](C)[C@H](OC3OC(C)C(OC4OCC(O)C(O)C4O)C(O)C3O)[C@@H]2O)C(O)C1O` (some centres undefined): the Potency result in assay [1] and in assay [2] was “inactive” throughout. In addition, the activity change, negative = inhibition in assay [3] is 2.42% [at 11.6 µM]. Further, the activity change, negative = thiol reactive in assay [4] was 290% [at 11.5 µM]. Further, the activity, negative = inhibition in assay [5] is 1.69% [at 11.6 µM]. Besides, in assay [6], the redox activity (% of DA3003) was 3.62% [at 11.5 µM].

`FC(F)(F)Oc1ccc(-c2ccc3nnc(C(F)(F)F)n3c2)cc1`: the Potency entry in assay [1], in assay [2], in assay [3], in assay [4], in assay [5] and in assay [6] was “inactive” throughout.

On to `CC[C@@H](C)[C@H](N)C(=O)N1Cc2ccccc2C1`, for which the Potency result in assay [1], in assay [2], in assay [3], in assay [4], in assay [5] and in assay [6] was “inactive” each time.

As for `C=C1C2CCC3CC2(CC(O)C2(O)C1CC(OC1OC(CO)C(O)C(O)C1O)C2(C)C)CC3(C)O` (centres undefined), the Potency result in assay [1], in assay [2], in assay [3], in assay [5] and in assay [6] was “inactive” throughout. In assay [4], the Potency was 5.19 µM (active).

As for `COC(=O)C(CC1(OC(=O)C(C)C)c2ccccc2N2C(=O)C(C)(C)N(O)C21)n1cnc2ccccc2c1=O` (centres undefined), the Potency entry in assay [1], in assay [2], in assay [3], in assay [4], in assay [5] and in assay [6] was “inactive” throughout.

`CN(C)C(=O)C(O)C(Cc1ccccc1)NC(=O)c1cc2cc(Cl)ccc2[nH]1` (centres undefined): the Potency entry in assay [1], in assay [2], in assay [3], in assay [4], in assay [5] and in assay [6] was “inactive” in each case.
